Compounds with a hit are over-represented: about 2.4% of the library has one in this group of screens.
M1 PAM parental: counter-screen for M1 PAMs: effect in parental CHO-K1 cells | activation, % at 3 µM | hit rate 0.02% among 360,000 | ATP EC20, Fluo-8 calcium fluorescence; 0% at ATP EC20, 100% at ATP max;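 active = activation above the run cutoff, the mean activation of all test compounds plus 3 SD, cut at about 40% in these data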;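 note: peak over basal fluorescence ratio in a 140 s read after ATP addition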
CHRM1 agonist: activates human CHRM1 receptor | AID 588814 | hit rate 0.33% among 360,000 | activation, % at 3 µM | CHO-K1 hM1, Fluo-8 calcium fluorescence, agonist mode; 0% DMSO, 100% acetylcholine EC100;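 active = activation above the run's mean compound activation plus 3 SD, cut at about 16% in these data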;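 note: peak over basal fluorescence ratio within a 140 s kinetic read after compound addition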
Target sequence (P11229 whole entry, looked up): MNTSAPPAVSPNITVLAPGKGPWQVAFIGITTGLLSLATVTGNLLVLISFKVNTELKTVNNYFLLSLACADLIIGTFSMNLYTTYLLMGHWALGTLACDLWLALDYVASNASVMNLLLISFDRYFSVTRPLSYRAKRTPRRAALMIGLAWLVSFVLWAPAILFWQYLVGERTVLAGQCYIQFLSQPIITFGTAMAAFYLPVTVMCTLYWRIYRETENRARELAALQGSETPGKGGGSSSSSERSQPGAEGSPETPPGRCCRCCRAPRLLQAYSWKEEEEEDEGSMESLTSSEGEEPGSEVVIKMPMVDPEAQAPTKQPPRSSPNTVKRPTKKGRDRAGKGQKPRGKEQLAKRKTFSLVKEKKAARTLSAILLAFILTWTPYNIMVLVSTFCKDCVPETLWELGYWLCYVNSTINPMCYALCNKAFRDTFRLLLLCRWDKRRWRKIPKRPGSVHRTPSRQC
CHO-K1 Ca antag: nonselective inhibitor or artifact in parental CHO-K1 cells; inhibition, % at 3 µM; AID 602250; ATP-induced calcium, Fluo-8 fluorescence; hit rate 0.6% among 360,000;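 active = inhibition above a per-plate cutoff, the plate's mean sample inhibition plus 3 SD, cut at about 24% in these data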;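 note: 0% = DMSO plus EC80 ATP and 100% = DMSO alone without ATP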
M1 PAM: potentiates human M1 receptor response to acetylcholine. P11229. CHO-K1 hM1, Fluo-8 calcium fluorescence, ACh EC20; 0% = ACh EC20, 100% = maximal ACh. hit rate 0.088% among 360,000. activation, % at 3 µM; in the data active = activation above about 19%, passing the limit was not always enough
CHRM1 antagonist: blocks human M1 muscarinic receptor; P11229; inhibition, % at 3 µM; CHO-K1 hM1, Fluo-8 calcium fluorescence, ACh EC80 antagonist; hit rate 1.3% among 360,000;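 active = percent inhibition above its own plate's cutoff, namely the mean of that plate's compound wells plus 3 SD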;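 note: peak over basal fluorescence ratio during 140 s after agonist addition; 0% = ACh EC80 plus DMSO and 100% = DMSO alone without agonist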
M1 ag parental: M1 agonist counterscreen hit in parental CHO-K1 cells | Fluo-8 calcium fluorescence; scaled to maximal ATP response, vehicle zero | activation, % at 3 µM | hit rate 0.48% among 360,000; in the data active = activation above about 15%;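 note: untransfected CHO-K1 host cells lacking M1 receptor as counterscreen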
An asterisk follows results filed as active; · = no result given.

SMILES	M1 PAM parental	CHRM1 agonist	CHO-K1 Ca antag	M1 PAM	CHRM1 antagonist	M1 ag parental
CC(C)(C)NC(=O)C(c1ccc(-c2ccccc2)cc1)N(C[C@H]1CC[C@@H]([C@@H]2CC[C@H](CO)O2)O1)C(=O)c1ccccc1F (some centres not stated)	17	-3	-22	3	-9	1
CCOc1ccc2ncc(S(=O)(=O)c3ccc(C)cc3)c(N3CCC4(CC3)OCCO4)c2c1	17	-5	-1	-19	35*	4
Clc1ccc(OCCCN2CCCCC2)c(Br)c1	21	-8	0	-3	-3	6
O=C(NC1CC1)c1cccc2c1C(=O)c1ccc(N3CCC(Cc4ccccc4)CC3)cc1S2(=O)=O	2	21*	2	-11	26	7
Cc1ccc(S(=O)(=O)CC(=O)c2cc(C)c(O)c(C)c2)cc1	17	-2	-2	7	-7	2
COc1ccc(S(=O)(=O)N2CCOCC2)cc1NC(=O)CO/N=C/c1ccccc1OC(F)F	21	-8	1	13	-11	15*
Cc1nonc1OCCNCCNc1ccccc1[N+](=O)[O-]	-12	-1	27*	-9	13	0
CCCCCCC#Cc1cncc(C(=O)NNC(=O)Nc2cc(Cl)cc(Cl)c2)c1	-11	-3	-2	4	-5	0
Cc1cc(NC(=O)CCC(=O)N(CC(=O)NC2CCCC2)Cc2ccc(F)cc2)no1	0	-4	-1	0	0	0
Cc1cc([N+](=O)[O-])nn1CC(=O)Nc1cc(F)ccc1F	-3	-5	0	4	-5	16*
CCn1ccnc1CN1CCC(CO)(CCOc2ccccc2)CC1	-4	-13	6	-9	1	0
Cc1nnc(SCC(=O)Nc2ccc(S(=O)(=O)N3CCCC3)cc2)n1N	1	-3	-2	-21	54*	0
Cc1ccc(S(=O)(=O)Nc2ccc(Nc3ccccc3)cc2)cc1	-8	-1	8	4	-6	0
CCC(CC)c1nnc(NC(=O)COc2ccc3c(c2)OCO3)s1	18	9	-7	-3	5	20*
CCOC(=O)c1ccn(CSc2c(F)c(F)cc(F)c2F)n1	-12	-2	21	-14	33*	0
CC(=O)c1c(C)[nH]c(C(=O)COC(=O)C2(C)CC2(Cl)Cl)c1C (configuration not stated)	2	1	-7	-14	20	20*
COc1cc(NC(=O)Cc2cccc3ccccc23)c(C(=O)O)cc1OC	13	-3	-11	3	-12	2
Cc1cc(C)c(S(C)(=O)=O)c(Oc2ccc(C(C)(C)C)cc2)n1	16	-4	-9	0	2	0
Cc1cccc(C(=O)NCCc2nnc(SCC(=O)Nc3cccc(C(=O)O)c3)n2C)c1	-1	1	2	8	0	1
CCOC(=O)[C@]12CCCC=C1N(Cc1ccco1)C(=O)[C@H](CC(=O)N1CCOCC1)C2	3	·	-6	·	·	0
CC(c1ccccc1)C(CC(=O)O)C(=O)Nc1ccc(Cl)c(Cl)c1 (configuration not stated)	-6	-5	-1	1	-6	0
COC(=O)c1ccc(OC(=O)c2ccc(OC)c(OC)c2)c(OC)c1	9	-3	-3	2	-2	1
CCC1(c2ccc(F)cc2)NC(=O)N(CC(=O)Nc2cc(S(=O)(=O)N(C)C)ccc2Cl)C1=O (configuration not stated)	2	5	0	-7	23	6
Cn1ccc2c(-c3ccc(F)cc3)cc3c(c21)C1CCC3C1 (configuration not stated)	7	-1	-1	9	-14	1
CCOC(=O)N1CCC(N2CCCC(CO)(Cc3cccc(Cl)c3)C2)CC1 (configuration not stated)	8	0	-11	-15	39*	2
SMILES	M1 PAM parental	CHRM1 agonist	CHO-K1 Ca antag	M1 PAM	CHRM1 antagonist	M1 ag parental
O=C(COc1ccc(-c2ccccc2)cc1)NNC(=O)NC1CCCCC1	-6	-14	-4	-31	33*	1
Cc1nc2ccccc2n1Cc1ccc(Br)cc1	-17	0	31*	-11	37	11
CCOc1ccc(CNC(=O)C2CCN(c3nn4c(=O)cc(C)nc4s3)CC2)cc1	25	-6	-24	2	-6	-1
CCC[C@@H](NS(=O)(=O)c1ccc(C)cc1)C(=O)Oc1ccc2c3c(c(=O)oc2c1)CCC3	12	2	7	-25	38*	12
CCOC(=O)Nc1cccc(OCC(=O)Nc2ccccc2OCC)c1	-6	-5	24*	-3	-8	1
CCn1c(=O)c(C(=O)CN2CCCc3ccccc32)c(N)n(Cc2ccccc2)c1=O	2	-6	14	-10	22*	0
Cc1cc(S(=O)(=O)NCC(c2ccc3c(c2)OCO3)N2CCOCC2)ccc1F (configuration not stated)	-7	1	-7	19	-21	3
C=CCC1(CC=C)CCCN1C(=O)c1cc(COc2ccc(C)nc2)on1	-28	2	49*	-14	55*	16*
CC(=O)Nc1ccc(NC(=O)Cn2c(=O)n(-c3ccccc3)c(=O)c3oc4ccccc4c32)cc1	17	1	1	8	-5	15*
CN1CCN(C(=O)/C(=C/c2ccc(F)cc2)NC(=O)c2ccccc2)CC1	-17	-7	13	1	0	0
COc1cc(C(=O)NCCCN2CCCC2=O)cc(Br)c1OCc1ccccc1	-5	1	2	5	1	2
COc1ccc(-c2nc(N3CCCCCC3)sc2C(=O)c2ccccc2)cc1	4	-3	52*	-3	-8	4
Cc1ccc(/C=N/NC(=O)Cn2nnc(N)n2)o1	-20	-2	9	5	-2	0
CCOC(=O)Cc1csc(NC(=O)Nc2cccc(Cl)c2)n1	-6	1	15	-10	8	8
COc1ccc(CC2(CO)CCN(Cc3cnn(-c4ccccc4)c3)CC2)cc1	12	-13	-7	4	-3	3
Cc1nc2ccccc2cc1OCc1ccc(Cl)cc1	8	-2	15	-12	22*	5
O=P(c1ccccc1)(c1ccccc1)C(O)c1cccs1 (configuration not stated)	10	-5	-9	9	-16	0
CN(C)C(CNC(=O)c1ccc(C2SCCS2)cc1)c1ccccc1 (configuration not stated)	8	-13	-19	-27	38*	1
O=C(Nc1ccc(-c2nc3cccnc3s2)cc1)c1ccc(Cl)nc1	7	1	4	7	-14	21*
COc1ccc(C(=O)OCC[N+]2(C)CCCCC2)cc1	22	-4	-9	6	-7	5
O=C(Cn1ccc(NC(=O)OCc2ccccc2)nc1=O)NCCN1CCOCC1	-10	-5	-2	2	-7	0
CCCn1c(=O)cc(N)n(-c2ccc(OC(F)(F)F)cc2)c1=O	-7	0	-10	14	-9	-1

Assay outcomes deposited in PubChem BioAssay by The Scripps Research Institute Molecular Screening Center.
